Out of some 310,000 compounds screened, about 14,000 (4.5%) showed an effect of 50% or more. Effects have a minus sign here. What follows is part of a selection rich in strong results, with near analogues and random picks from the rest.
molecular target: human ether-à-go-go-related gene (hERG) potassium channel (human, UniProt Q12809); assay: primary screen, population patch clamp on CHO cells stably expressing hERG; higher = less effect of the substance
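Further: peak tail current of the secondary pulse compared with the same well before compound.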

Sequence of human ether-à-go-go-related gene (hERG) potassium channel (Q12809 whole entry, looked up): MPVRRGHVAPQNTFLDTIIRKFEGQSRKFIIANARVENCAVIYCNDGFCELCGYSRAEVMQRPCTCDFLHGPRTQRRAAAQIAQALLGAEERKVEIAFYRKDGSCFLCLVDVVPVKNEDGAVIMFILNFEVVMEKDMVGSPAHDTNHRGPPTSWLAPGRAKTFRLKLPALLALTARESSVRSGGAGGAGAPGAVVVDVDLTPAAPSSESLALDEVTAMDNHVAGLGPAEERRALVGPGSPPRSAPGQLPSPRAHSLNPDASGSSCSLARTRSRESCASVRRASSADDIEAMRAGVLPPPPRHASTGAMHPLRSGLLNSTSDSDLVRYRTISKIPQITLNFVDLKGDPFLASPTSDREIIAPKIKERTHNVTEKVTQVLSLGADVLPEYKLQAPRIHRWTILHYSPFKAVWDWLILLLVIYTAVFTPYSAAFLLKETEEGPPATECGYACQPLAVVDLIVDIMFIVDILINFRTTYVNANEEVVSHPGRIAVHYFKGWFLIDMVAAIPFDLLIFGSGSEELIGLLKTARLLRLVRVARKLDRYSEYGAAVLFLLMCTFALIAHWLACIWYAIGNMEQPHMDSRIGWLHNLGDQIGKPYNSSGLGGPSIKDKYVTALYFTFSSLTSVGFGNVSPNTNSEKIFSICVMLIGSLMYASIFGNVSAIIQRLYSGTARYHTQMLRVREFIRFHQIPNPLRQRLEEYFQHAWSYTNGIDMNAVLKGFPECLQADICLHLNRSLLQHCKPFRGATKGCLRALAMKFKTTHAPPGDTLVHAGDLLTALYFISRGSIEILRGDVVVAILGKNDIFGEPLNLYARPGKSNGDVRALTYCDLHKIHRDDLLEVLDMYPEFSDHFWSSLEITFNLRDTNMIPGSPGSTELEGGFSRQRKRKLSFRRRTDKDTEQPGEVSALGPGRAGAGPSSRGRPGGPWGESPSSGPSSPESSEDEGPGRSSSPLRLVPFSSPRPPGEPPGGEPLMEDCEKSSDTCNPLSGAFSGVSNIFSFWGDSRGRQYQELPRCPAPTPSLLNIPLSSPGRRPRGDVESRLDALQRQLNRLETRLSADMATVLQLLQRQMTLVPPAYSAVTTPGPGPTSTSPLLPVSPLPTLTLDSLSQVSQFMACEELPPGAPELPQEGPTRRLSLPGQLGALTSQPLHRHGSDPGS

Row | SMILES | hERG current change (%, negative = inhibition) at 10uM [%]
1 | CCn1c(SCc2ccc(C(=O)Nc3cc(C)cc(C)c3)cc2)nnc1-c1ccncc1 | -59.2
2 | CC(C)CCNC(=O)C1CC2Cn3c(nc4cc(Cl)c(Cl)cc43)C2N1C (stereo not shown) | -56
3 | COc1ccc(OC)c(C(=O)NC(CC(N)=O)c2ccc(NCCN3CCCC3)c([N+](=O)[O-])c2)c1 (stereo not shown) | 8.75
4 | CN(Cc1cn(C)nc1-c1ccccc1F)CC1CCN(Cc2ccccc2)CC1 | -15.6
5 | OCc1cc(C(O)CNCCCCCCOCCCCc2ccccc2)ccc1O (stereo not shown) | -57.9
6 | O=C(N/C(=C\c1cccs1)C(=O)N1CCCCCC1)c1ccccc1 | -32.3
7 | Cc1cccc(C)c1NC(=O)CSc1ccc([N+](=O)[O-])cn1 | -12.3
8 | CCn1nc(C)c(CNC(=O)Nc2ccccc2C(=O)OC)c1C | 13.5
9 | CCN(CC)CCn1c(=S)[nH]c2cc(C(=O)NCc3ccc(C)cc3)ccc2c1=O | -57.9
10 | CC(C)(C)OC(=O)N1CC(O)CC1C(=O)OCC(=O)c1ccc(Cl)cc1 (stereo not shown) | -16.4
11 | COC(=O)C(C)Oc1cc(C)cc2oc(=O)c3c(c12)CCC3 (stereo not shown) | -12.7
12 | COc1ccc(C(=O)NCCNc2ccc([N+](=O)[O-])cc2)cc1 | -40.9
13 | CCn1c(/C=C/N(C(C)=O)c2ccccc2)[n+](CCCS(=O)(=O)[O-])c2cc(Cl)c(Cl)cc21 | 19.9
14 | OCCC1CN(Cc2cccc3nonc23)CCN1Cc1ccsc1 (stereo not shown) | -52.6
15 | O=C(NNC(=S)NC(=O)c1ccccc1[N+](=O)[O-])c1ccccc1[N+](=O)[O-] | 15.1
16 | Nc1ccc(-n2nncc2-c2ccc(Cl)cc2)cc1 | -35.9
17 | O=C(Nc1ccc(F)c(Cl)c1)c1cccnc1 | -65.9
18 | COc1cccc(Oc2ccc(S(=O)(=O)N3CCCC3)cc2[N+](=O)[O-])c1 | -57.1
19 | CCOC(=O)C1CCCN(CC(=O)Nc2c(C(=O)OC)[nH]c3ccccc23)C1 (stereo not shown) | -25.2
20 | N#Cc1cc2cc3c(cc2nc1NCCNC(=S)NCCCN1CCOCC1)OCO3 | 14.2
21 | COc1ccc(C(=O)N/N=C/c2ccc(OC)c(COc3ccc(F)cc3)c2)cc1 | -35.2
22 | COc1cc(NC(=S)N2CCN(C/C=C/c3ccccc3)CC2)cc(OC)c1 | -10.7
23 | CCCNNC(=O)C(O)(c1cccc(C)c1)c1cccc(C)c1 | -2.43

Row | SMILES | hERG current change (%, negative = inhibition) at 10uM [%]
24 | CCN1CCN(c2cc(C)c3cc(NC(=S)N4CCN(c5ccccc5)CC4)ccc3n2)CC1 | -0.088
25 | O=C(CCNC(=O)c1ccco1)Nc1ccccc1 | 15
26 | O=C1Nc2ncccc2OC1CCCl (stereo not shown) | 6.83
27 | Cn1c(SCC(=O)Nc2ccc3nc(SCC(=O)NC4CC4)sc3c2)nnc1-c1ccccc1 | -5.5
28 | C/C(=N\OC(=O)c1c(-c2ccccc2Cl)noc1C)c1nccs1 | -2.44
29 | CCNC(=O)CSc1nc(-c2ccc(F)cc2)cs1 | 21.2
30 | O=C(CCO)c1ccc(O)cc1 | 10.6
31 | CC(O)CNc1nc2c(c(=O)n(Cc3ccc(Cl)c(Cl)c3)c(=O)n2C)n1C (stereo not shown) | -17.3
32 | CSc1ncc(CN2CCCC(C(=O)Nc3ccc(-c4ccco4)cc3)C2)cn1 (stereo not shown) | 11.1
33 | CCN(CC)CC(O)Cn1c(-c2ccccc2Cl)nc2ccccc21 (stereo not shown) | -25.2
34 | Cc1ccc(C)c(N2CCN(CC(=O)Nc3ccc([N+](=O)[O-])cc3C(=O)Nc3ccccc3F)CC2)c1 | -18
35 | COc1ccc(N2CCN(C(=O)c3ccc(CS(=O)Cc4ccc(C)cc4)o3)CC2)cc1 (stereo not shown) | -18.3
36 | Cc1ccsc1C(=O)OCC(=O)NCCNC(=O)COC(=O)c1sccc1C | 15.7
37 | CCOc1ccccc1N1CCN(C(=O)c2cc3cc(OC)ccc3[nH]2)CC1 | -3.66
38 | O=c1c(Cl)c(NCc2ccccc2Cl)cnn1C12CC3CC(CC(C3)C1)C2 | -5.06
39 | CCC(=O)N1CCN(c2nc(CC)nc3sc4c(c23)CCCC4)CC1 | -71.7
40 | O=C1CCN(CCc2ccccc2)CCN1CCOc1ccccc1 | -72.8
41 | CC1(C)CC(=O)C(C=NCCN2CCN(C(=O)Cc3ccc(Cl)cc3)CC2)=C(O)C1 | -62
42 | CC1(c2nnc(-c3cccc(Cl)c3)o2)CC(c2ccc(F)cc2)=NO1 (stereo not shown) | -8.47
43 | Cc1cc2ncn(C(=O)N3CCCCC3)c2cc1C | 3.24
44 | Cc1ccccc1C(=O)NC1CCN(Cc2nnnn2C(C)(C)C)CC1 | 17.7
45 | COc1cc(NS(=O)(=O)c2ccc(NC(C)=O)cc2)ncn1 | 0.81
46 | CN1C2CCC1CC(OC(=O)c1ccc([N+](=O)[O-])cc1)C2 (stereo not shown) | -67.9

— publication PMC4336329 (PLoS ONE, 2015)
